Shiga inhibitor: inhibitors of Shiga toxin in Vero cells. Vero cells, Shiga toxin protein synthesis inhibition reporter. inhibition, % at 38.7 µM. 290,000 tested, 9.2% active. AID 2315; in the data active means inhibition mostly above about 28%, no sharp cut-off; inactive means mostly below about 43%; further: 0% is about no effect
SARS PLpro yeast: blocks SARS-CoV papain-like protease in a yeast assay; 330,000 tested, 0.19% active; Potency, µM (doses to about 32.9 µM), for inactives: top-dose activity, positive = growth rescue, most hits filed as activators; S. cerevisiae expressing SARS-CoV PLpro, growth rescue; calls by dose curve; further: potency means the concentration at half of the fitted maximal effect; 0% is about no effect; nearly all actives have a fitted effect of over 55% in size
Cycloheximide cs: affects cycloheximide protein synthesis inhibition readout, counter-screen. cell reporter, cycloheximide protein synthesis inhibition counterscreen. max response, %. 300,000 tested, 12% active. AID 2314; in the data active means max response mostly above about 13%, no sharp cut-off; inactive means mostly below about 14%; further: read at 38.3 µM for the half of the compounds with a filed dose; 0% is about no effect
Pf growth 96h: P. falciparum growth inhibition at 96 hour, primary screen for plastid delayed-death inhibitors; Potency, µM (highest dose often 28.7 µM), for the others: at the top dose activity change, negative = inhibition, usual class: inhibitors; AID 504834; P. falciparum luciferase reporter growth, 96 h; 320,000 tested, 6.9% active; further: potency means the concentration at half of the fitted maximal effect; on the % scale 0 is the no-effect control and ±100 the full control effect
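P. falciparum expressing integrated firefly luciferase, in erythrocytes at 2% hematocrit, 0.05% parasitemia, incubated with compounds 96 h at 37 C, 5% CO2. Growth inhibition read as loss of luminescence; two-generation exposure targets delayed-death apicoplast inhibitors.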
Pf growth 48h: P. falciparum growth inhibition at 48 hours (one generation); AID 504832; 310,000 tested, 5.9% active; Potency, µM (doses to about 28.7 µM), inactives show at the highest dose activity change, negative = inhibition, hits mostly inhibitors; P. falciparum luciferase growth in erythrocytes, 48 h; further: potency means the concentration at half of the fitted maximal effect; on the % scale 0 is the no-effect control and ±100 the full control effect
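Luciferase-expressing P. falciparum in infected erythrocytes (2% hematocrit, 0.1% parasitemia final) in RPMI 1640/0.5% Albumax were exposed to compound for 48 hours at 37 C, 5% CO2; growth read as luminescence.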
NS1 function inh: blocks influenza NS1 protein function | Potency, µM (series often up to 46.1 µM), inactives show at the top dose activity, positive = more growth | 270,000 tested, 0.4% active; calls by dose curve; further: potency means the concentration at half of the fitted maximal effect; actives are rising curves; nearly all actives have a fitted effect of over 50% in size
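A cell-based growth assay was used: compounds that relieve NS1-induced slow growth of budding yeast raise OD600. Assay medium was yeast nitrogen base with ammonium sulphate and -URA supplement, pH 6.0, with 2% galactose.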
Numbers without * were called inactive. Most compounds without a hit are left out; they make up all but 21% or so of the library. Unless noted, the call rests on the fitted dose curve; in most records, active means well fitted inhibition curve with a large enough effect; inconclusive means small, poorly fitted or top-dose-only effect, or another doubt; inactive means no such curve, though single readings can be large or run the other way.

Results for O=C1N=C(N2CCN(c3ccccc3)CC2)S/C1=C\c1ccco1 ?
Shiga inhibitor: 35; SARS PLpro yeast: -5%; Cycloheximide cs: 22; Pf growth 96h: 0%; Pf growth 48h: -28%; NS1 function inh: 10%

How did O=C1C(=O)N(c2cccc(Cl)c2)C(c2ccccc2[N+](=O)[O-])/C1=C(\O)c1ccccc1 (stereo unspecified) do in these assays?
Shiga inhibitor: 37; SARS PLpro yeast: -12%; Cycloheximide cs: 19*; Pf growth 96h: 35%; Pf growth 48h: -4%; NS1 function inh: -12%

What do the screens show for `Cc1noc(C)c1C(=O)Nc1nc(-c2ccccc2Cl)cs1`?
Shiga inhibitor: 66*; SARS PLpro yeast: 11%; Cycloheximide cs: 36*; Pf growth 96h: 89%; Pf growth 48h: 62%; NS1 function inh: -1%

How did O=C(COc1ccc(Br)cc1)NC1CC1 do in these assays?
Shiga inhibitor: 17; SARS PLpro yeast: -2%; Cycloheximide cs: 10; Pf growth 96h: 1%; Pf growth 48h: 23%; NS1 function inh: -2%

What do the screens show for `Cc1ccc(-c2nc(CS(=O)CC(=O)NC3CCC(C)CC3)c(C)o2)cc1` (stereo unspecified)?
Shiga inhibitor: -2; SARS PLpro yeast: 0%; Cycloheximide cs: 0; Pf growth 96h: inconclusive; NS1 function inh: -14%

Results for CC1CCCCC1NC(=O)c1cc2c(=O)n3ccccc3nc2n1C (stereo unspecified) ?
Shiga inhibitor: 23; SARS PLpro yeast: 15%; Cycloheximide cs: 1; Pf growth 96h: 2.3µM*; Pf growth 48h: 0%; NS1 function inh: 3%

What do the screens show for `COc1ccc(CN2CC(=O)N(c3cccc(Cl)c3)C2=S)cc1OC`?
Shiga inhibitor: -4; SARS PLpro yeast: 3%; Cycloheximide cs: 1; Pf growth 96h: 0%; Pf growth 48h: 10µM*; NS1 function inh: 14%

What do the screens show for `CC(=O)NC(Cc1ccc(F)cc1)C(=O)NC1CCN(C(=O)Nc2ccc(F)cc2)CC1` (stereo unspecified)?
Shiga inhibitor: -7; SARS PLpro yeast: 2%; Cycloheximide cs: -2; Pf growth 96h: -3%; Pf growth 48h: -8%; NS1 function inh: -3%

How did COc1cccc(-c2nnn(CC(=O)NC3CCCC3)n2)c1OC do in these assays?
Shiga inhibitor: -10; SARS PLpro yeast: -3%; Cycloheximide cs: -4; Pf growth 96h: 9.3µM*; Pf growth 48h: -4%; NS1 function inh: 7%

What do the screens show for `C[C@@H]1CN([C@@H](C)CO)C(=O)c2cc(N(C)C)ccc2O[C@@H]1CN(C)S(C)(=O)=O`?
SARS PLpro yeast: 2%

What do the screens show for `CCOC(=O)N1CCN(C(=O)c2ccccc2NC(=O)COc2ccccc2)CC1`?
Shiga inhibitor: 109*; SARS PLpro yeast: -1%; Cycloheximide cs: 31*; Pf growth 96h: 45%; Pf growth 48h: 33%; NS1 function inh: 1%

What do the screens show for `Cc1ccccc1C(=O)c1cccn1CC(=O)NCCC1=CCCCC1`?
Shiga inhibitor: 40; SARS PLpro yeast: -3%; Cycloheximide cs: 25*; Pf growth 96h: 7%; Pf growth 48h: 14%

Results for Cc1ccccc1-c1nc(C(=O)NCC2CCCO2)cc2c1[nH]c1ccccc12 (stereo unspecified) ?
Shiga inhibitor: -2; SARS PLpro yeast: -13%; Cycloheximide cs: -2; Pf growth 96h: 12µM*; Pf growth 48h: inconclusive; NS1 function inh: -34%

Results for COc1cc(C(=O)N2CCC(O)(c3ccccc3)CC2)cc(OC)c1OC ?
Shiga inhibitor: -12; SARS PLpro yeast: 8%; Cycloheximide cs: -3; Pf growth 96h: inconclusive; NS1 function inh: -1%

How did COc1ccc(-n2nnnc2SCc2nc3ccccc3s2)cc1 do in these assays?
Shiga inhibitor: 99*; SARS PLpro yeast: 4%; Cycloheximide cs: 68*; Pf growth 96h: 197%; NS1 function inh: -65%

Results for COc1cccc(-c2cccc(NC(=O)C3CCN(Cc4cccc(C)n4)CC3)c2)c1 ?
Shiga inhibitor: -30; SARS PLpro yeast: inconclusive; Cycloheximide cs: -3; Pf growth 96h: 8%; Pf growth 48h: inconclusive; NS1 function inh: -7%

Results for CC(C)C(=O)c1cn(CC(=O)NCc2ccco2)c2ccccc12 ?
Shiga inhibitor: 58*; SARS PLpro yeast: -13%; Cycloheximide cs: 30*; Pf growth 96h: inconclusive; Pf growth 48h: 8%; NS1 function inh: 1%
